Shown are actives, neighbours in structure and some others; about 6.5% of the full set was active somewhere.
VACV mCherry inh = inhibitors of vaccinia virus infection (mCherry reporter signal). Vaccinia virus mCherry reporter infection, fluorescence. Potency, µM (highest dose often 36.5 µM), for the others: top-dose activity change, negative = inhibition, hits mostly inhibitors. 310,000 tested, 0.63% active; calls by dose curve; tested in A549 cells; further: potency means the concentration at half of the fitted maximal effect; nearly all actives have a fitted effect of over 35% in size
FMDV antiviral = antivirals against foot and mouth disease virus. FMDV antiviral cell-based qHTS. Potency, µM (series often up to 57.9 µM), for the others: top-dose activity change, negative = inhibition, actives largely listed as inhibitors. 410,000 tested, 1.2% active. AID 1159524; calls by dose curve; tested in HEK293T cells; further: read-out not given here; potency means the concentration at half of the fitted maximal effect; nearly all actives have a fitted effect of over 45% in size
LASV entry inh = blocks Lassa virus binding to or entry into cells. Lassa virus pseudotype entry inhibition, cell reporter. Potency, µM (titrated, usually from 37.9 µM), without a hit: top-dose activity change, negative = inhibition, hits mostly inhibitors. 300,000 tested, 1.2% active; calls by dose curve; tested in HEK293 cells; further: potency means the concentration at half of the fitted maximal effect; nearly all actives have a fitted effect of over 50% in size
VACV Venus inh = vaccinia inhibition (Venus reporter) | Vaccinia virus Venus reporter expression, fluorescence | Potency, µM (top dose mostly 36.5 µM), for inactives: top-dose activity change, negative = inhibition, most hits filed as inhibitors | 330,000 tested, 0.46% active | AID 720580; calls by dose curve; tested in A549 cells; further: potency means the concentration at half of the fitted maximal effect; nearly all actives have a fitted effect of over 30% in size
HCMV inh = blocks human cytomegalovirus replication. HFF cells, HCMV-luciferase reporter, 72 h; stronger effect = lower value. activity change, negative = inhibition, % at 57.5 µM. 410,000 tested, 4.5% active; in the data active means activity change below about -60%; inconclusive means no clear call, values can overlap the other calls; inactive means above about -39%
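HFF cells seeded 16 h at 37C, treated with compounds, infected with luciferase-reporter HCMV at MOI 1 PFU/cell; luciferase read at 72 h post infection, normalized to buffer-only and Salinomycin controls.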
MARV entry inh = inhibitors of Marburg virus binding or cell entry | Marburg virus pseudotyped entry inhibition, cell reporter | Potency, µM (top dose mostly 37.8 µM), for the others: at the highest dose activity change, negative = inhibition, most hits filed as inhibitors | 300,000 tested, 1.8% active | AID 540276; calls by dose curve; tested in HEK293 cells; further: potency means the concentration at half of the fitted maximal effect
Starred values were filed as active, the others as inactive; i = inactive; ? = inconclusive; . = not tested or not shown; ! = not confirmed by another sample; [ ] = dose if it differs, or a comment. On the % scale 0 is the no-effect control and ±100 the full control effect.

SMILES	VACV mCherry inh	FMDV antiviral	LASV entry inh	VACV Venus inh	HCMV inh	MARV entry inh
FCCCOc1ccc(-c2nccc(-c3ccccn3)n2)cc1	.	51%	.	.	142	.
Cc1cccc(C)c1-n1nnnc1C(c1cccc2ccccc12)N1CCC(n2c(=O)[nH]c3ccccc32)CC1 (stereo not drawn)	-8%	-17%	.	-24%	5	.
COc1cc(Cl)c(NS(=O)(=O)c2ccc(-c3cnc(C4CC4)o3)cc2)c(OC)c1	?	?	?	?	-76*	.
O=C(Cc1cc(=O)[nH][nH]1)N/N=C/c1cccc(Cl)c1Cl	i	-10%	-2%	-9%	-102*!	?
COc1ccc(N2CCN(C(=O)CN=C3NS(=O)(=O)C(c4ccc(C)cc4)=C3C)CC2)cc1	?	-25%	25%[14.3 µM]	-30%	-61*	-10%
O=C(c1cccc([N+](=O)[O-])c1)N1c2nc(-c3ccco3)nn2C2(CCCCC2)[C@@H]2CCCC[C@@H]21	-6%	-21%	-8%[46.1 µM]	-14%	-77*	-12%[46.1 µM]
Cn1c(=O)c(=O)n(C)c2cc(N3CCCC3)c(NC(=O)c3ccc(C(C)(C)C)cc3)cc21	2%	-16%	-15%[46.1 µM]	-7%	7	6%[46.1 µM]
CC(=O)C1CN(S(=O)(=O)c2ccc(C)cc2)C(c2ccccc2)CC1C (stereo not drawn)	-8%	2%	.	-3%	-60*	.
CN(Cc1cnc2nc(N)nc(N)c2n1)c1ccc(C(=O)NC(CCC(=O)O)C(=O)O)cc1 (stereo not drawn)	11µM*	-24%	?	?	-97*	?
CCN(c1ccccc1)S(=O)(=O)c1ccc(NC(=O)c2nc(S(C)(=O)=O)ncc2Cl)cc1	?	28µM*	?	?	-100*	-24%[46.1 µM]
Cc1ccc(C(CCNC(C)c2cccs2)c2ccco2)cc1 (stereo not drawn)	-22%	46%	?	-13%	-61*	?
Cc1ccccc1Cn1ccc(=NCc2ccccc2)cc1	i	1%	11%	-1%	-98*	12%[46.1 µM]
Cc1ccc(/C=N/Nc2nc(N3CCCCC3)nc(N3CCCCC3)n2)o1	-3%	-18%	?	-7%	-36	1%[46.1 µM]
Cc1ccccc1NC(=O)CSC1=C(C#N)C(c2ccsc2)CC(=O)N1 (stereo not drawn)	.	-24%	-15%	?	-62*	?
N#Cc1cccc(NC(=O)C2CCN(c3ncccn3)CC2)c1	-1%	-15%	17%[46.1 µM]	-5%	?	-2%[46.1 µM]
CC(=O)ON=C1C=CC(=C(C#N)c2ccccc2)C=C1	4%	?	.	-9%	-101*	.
COc1cc(C2c3c(-c4ccccc4O)n[nH]c3C(=O)N2CCO)ccc1OCc1ccccc1 (stereo not drawn)	-14%	-27%	?	-10%	-11	?
Cc1cccc(NC(=O)CCC(=O)N/N=C/c2ccc(O)cc2O)c1	6.3µM*	-11%	?	-9%	100	?
CCN(CC)S(=O)(=O)c1ccc2c(c1)N(CC(=O)NCCCN1CCN(c3ccccc3F)CC1)C(=O)CO2	-13%	-3%	2%[46.1 µM]	-12%	-12	?
CN(C)S(=O)(=O)c1cccc(-c2nnc(-c3ccccc3)o2)c1	.	15%	7%	.	-105*	?
CCN1C(=O)CC(CC(=O)N2CCCCC2c2nccs2)(c2ccccc2C)C1=O (stereo not drawn)	-9%	-11%	.	2%	.	.
COc1ccc(/C=C2\SC(=S)N(CCC(=O)Nc3ccccc3C(=O)O)C2=O)cc1	-8%	-10%	-11%[46.1 µM]	-3%	-28	5%[46.1 µM]
CCN(CC)C(=O)c1ccc(S(=O)(=O)N2CCC(c3nc4ccccc4s3)CC2)cc1	-10%	.	?	?	-96*	?
CCOC(=O)c1c(NC(C)=O)c2c3c(sc2n1Cc1cccc(Cl)c1)CCCC3	-10%	-4%	.	-15%	-84*	?
O=C1Cc2cc(NS(=O)(=O)c3ccc(Cl)cc3)cc3c2N1CCC3	0%	11%	-2%	-10%	-25	0%
SMILES	VACV mCherry inh	FMDV antiviral	LASV entry inh	VACV Venus inh	HCMV inh	MARV entry inh
CCOC(=O)C1(Cc2ccc(OC)cc2)CCN(C(=O)CCN2CCCC2=O)CC1	.	31%	.	.	-76*	.
Cc1ccc(C2=NCC(C)n3nc4ccccc4c32)cc1 (stereo not drawn)	.	.	.	.	-9	.
COC(=O)CC/C(C)=N\Nc1ccc([N+](=O)[O-])cc1[N+](=O)[O-]	.	-20%	6%	.	-103*	?
COc1cccc(CN(C)C(=O)c2ccc(OCC(=O)Nc3cccc(C(F)(F)F)c3)c(OC)c2)c1	?	?	8.9µM*	?	-86*	?
Cc1ccc(S(=O)(=O)NCC(=O)N(CC(=O)NCc2ccco2)Cc2ccccc2)cc1	?	23%	-9%	-14%	-9	-2%
Cc1ccc(NC(=O)CSc2nc3ccccc3nc2Cc2ccccc2)c(C)c1	-1%	-12%	-13%[46.1 µM]	-3%	0	.
O=C(Cc1ccccc1)N/N=C/c1ccc2c(c1)OCO2	-1%	72%	?	0%	45	0%[46.1 µM]
COc1ccc(-c2nc3ccccc3o2)cc1NC(=O)C(C)(C)Oc1ccc(Br)cc1	-4%	-19%	7%[46.1 µM]	4%	0	18%[46.1 µM]
CCc1nc(SCc2ccc(Br)cc2)n[nH]1	-12%	84%	16%	-13%	25	?
COc1ccc(OC)c(N(CC(=O)NCC2CCCO2)S(=O)(=O)c2ccccc2)c1 (stereo not drawn)	-13%	21%	-1%	-4%	-63*	-10%[46.1 µM]
NCCCCCc1nnc(SCc2cccc(Cl)c2)o1	.	-15%	-27%	.	-36	-22%
COc1cccc(N2CCN(C(=O)c3cnn(-c4ccc(C)cc4C)c3C3CCN(C(=O)OC(C)(C)C)CC3)CC2)c1	-27%	?	1.1µM*	-18%	22	.
Cc1ccc(NC(=S)/C(C#N)=C2/Nc3ccccc3S2)cc1	?	?	.	?	-79*	.
CC(C)(C)C1CCc2c(sc(NC(=O)Cn3nnc(-c4cccc(C(F)(F)F)c4)n3)c2C#N)C1 (stereo not drawn)	-12%	0%	21%[46.1 µM]	-13%	12	?
Cc1ccc2[nH]c(=O)c(C(c3nnnn3Cc3ccccc3)N3CCc4ccccc43)cc2c1 (stereo not drawn)	.	-10%	?	.	8	10µM*
O=C(c1c[nH]c(C(=O)C(Cl)(Cl)Cl)c1)c1c(F)cccc1F	-10%	0%	-16%[46.1 µM]	-12%	-80*	9%[46.1 µM]
Cc1ccccc1OCC(=O)Nc1ccc2nc(SCC(N)=O)sc2c1	i	5%	21%[46.1 µM]	-10%	-7	-23%[46.1 µM]
COC(=O)[C@@H]1CC[C@H](C)[C@@H](c2ccc(C)cc2)N1C(=O)c1ccc(C=NOC[C@@H](O)COCc2ccco2)cc1	.	.	15%[14.3 µM]	.	.	?
CCOc1ccc(CCNC(=O)CCCn2nc(C)c3c(C)n(-c4ccccc4)nc3c2=O)cc1	.	-15%	.	.	?	.
O=[N+]([O-])c1ccc(S(=O)(=O)c2ccccc2)nc1	-20%	35µM*	.	?	-98*	.

Screening results (PubChem)
